Measurements taken from PubChem BioAssay AID1159580 (chemical genetic matrix, 2015).
Screen size: about 5,500 compounds; about 2,000 (36%) were called active. About 18% were inconclusive and are not listed. Rule as the data show it: active = normalized growth mostly below about 0.91 (no sharp cut-off); inconclusive = no clear call, values can overlap the other calls; inactive = mostly above about 0.92. The list shows a part of the results.

Assay: chemical genetic growth profiling, strain panel (AID 1159580);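 also: tested at 20 µM; growth read once vehicle control cultures reached saturation at 30 °C; 1 = growth at the plate median or of vehicle wells; lower values mean less growth of the strain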
Details: S. cerevisiae deletion strains, growth OD

Measured: normalized growth

CC(=O)N[C@H](C(=O)O)C(C)(C)SN=O
inactive: locus YAL013W, strain DEP1, hits give low values 1.01 | locus YAL040C, strain CLN3, hits give low values 1.01 | locus YCL061C, strain MRC1 (second series), hits give low values 1.01 | locus YDR363W, strain ESC2, hits give low values 0.989 | locus YER002W, strain NOP16, hits give low values 1.01 | locus YGR078C, strain PAC10, hits give low values 1.02 | locus YGR229C, strain SMI1, hits give low values 1 | locus YMR307W, strain GAS1, hits give low values 0.987 | locus YNL128W, strain TEP1, hits give low values 0.998 | locus YNL153C, strain GIM3, hits give low values 1.02 | locus YNL175C, strain NOP13, hits give low values 1.01 | locus YNL197C, strain WHI3, hits give low values 1.01 | locus YNL224C, strain SQS1, hits give low values 1.02 | locus YNL322C, strain KRE1, hits give low values 1.01 | locus YOR083W, strain WHI5 (second series), hits give low values 1.02 | locus YPL241C, strain CIN2, hits give low values 1.01

CC(=O)O[C@H]1CC2CCC3C(CC[C@@]4(C)C3C[C@H]([N+]3(C)CCCCC3)[C@@H]4OC(C)=O)[C@@]2(C)C[C@@H]1N1CCCCC1 (stereo partly specified)
inactive: locus YAL021C, strain ccr4, hits give low values 1.02 | locus YAL026C, strain drs2, hits give low values 1.03 | locus YAL030W, strain snc1, hits give low values 1.03 | locus YBL061C, strain skt5, hits give low values 1.02 | locus YBR009C, strain hhf1, hits give low values 1.03 | locus YBR023C, strain chs3, hits give low values 1.02 | locus YBR171W, strain sec66, hits give low values 1.04 | locus YBR231C, strain swc5, hits give low values 1.03 | locus YBR279W, strain paf1, hits give low values 1.03 | locus YCL011C, strain gbp2, hits give low values 1.03 | locus YCL016C, strain dcc1, hits give low values 1.02 | locus YCL061C, strain MRC1, hits give low values 1.02 | locus YCL069W, strain vba3, hits give low values 1.02 | locus YCR088W, strain abp1, hits give low values 1.02 | locus YDL005C, strain med2, hits give low values 1.03 | locus YDL040C, strain nat1, hits give low values 1.01 | locus YDR001C, strain nth1, hits give low values 1.02 | locus YDR069C, strain doa4, hits give low values 1.02 | locus YDR137W, strain rgp1, hits give low values 1.07 | locus YDR159W, strain sac3, hits give low values 1.03 | locus YDR195W, strain ref2 1.03 | locus YDR297W, strain sur2, hits give low values 1.02 | locus YDR334W, strain swr1, hits give low values 1.02 | locus YDR335W, strain msn5, hits give low values 1.02 | locus YDR392W, strain spt3, hits give low values 0.868 | locus YEL003W, strain gim4, hits give low values 1.02 | locus YEL037C, strain rad23, hits give low values 1.02 | locus YEL061C, strain CIN8 (second series), hits give low values 1.03 | locus YER015W, strain faa2, hits give low values 1.02 | locus YER016W, strain bim1, hits give low values 1.02 | locus YER111C, strain swi4, hits give low values 1.01 | locus YER155C, strain BEM2 (second series), hits give low values 1.03 | locus YFR010W, strain ubp6, hits give low values 1.01 | locus YGL167C, strain pmr1, hits give low values 1.04 | locus YGL173C, strain kem1, hits give low values 1.03 | locus YGL227W, strain vid30, hits give low values 1.02 | locus YGL240W, strain doc1, hits give low values 1.04 | locus YGL253W, strain hxk2, hits give low values 1.01 | locus YHR013C, strain ard1, hits give low values 1.01 | locus YHR027C, strain rpn1, hits give low values 1.02 | locus YHR030C, strain SLT2, hits give low values 1.05 | locus YHR079C, strain IRE1, hits give low values 1.03 | locus YHR142W, strain chs7, hits give low values 1.02 | locus YJL092W, strain hpr5, hits give low values 1.01 | locus YJL095W, strain BCK1 (second series), hits give low values 1.02 | locus YJL095W, strain BCK1, hits give low values 0.993 | locus YJL115W, strain asf1, hits give low values 1.02 | locus YJL129C, strain trk1, hits give low values 1.03 | locus YJL154C, strain vps35, hits give low values 1.02 | locus YJL164C, strain tpk1, hits give low values 1 | locus YJL166W, strain qcr8, hits give low values 1.03 | locus YJL187C, strain SWE1, hits give low values 1.03 | locus YJR066W, strain TOR1, hits give low values 0.979 | locus YKL160W, strain elf1, hits give low values 1.03 | locus YKR026C, strain gcn3, hits give low values 0.998 | locus YKR091W, strain srl3, hits give low values 1.03 | locus YLL001W, strain dnm1, hits give low values 1.01 | locus YLL026W, hits give low values 1.02 | locus YLL041C, strain sdh2, hits give low values 1.02 | locus YLR027C, strain aat2, hits give low values 1.02 | locus YLR113W, strain HOG1, hits give low values 0.99 | locus YLR221C, strain rsa3, hits give low values 1.01 | locus YLR258W, strain gsy2, hits give low values 1.02 | locus YLR262C, strain YPT6 (second series), hits give low values 1.04 | locus YLR320W, strain mms22, hits give low values 1.02 | locus YLR342W, strain FKS1, hits give low values 1.02 | locus YLR357W, strain rsc2, hits give low values 1.04 | locus YLR370C, strain arc18, hits give low values 1.02 | locus YLR384C, strain iki3, hits give low values 1.03 | locus YML120C, strain ndi1, hits give low values 1.02 | locus YMR058W, strain fet3, hits give low values 1.03 | locus YMR125W, strain sto1, hits give low values 1.05 | locus YMR129W, hits give low values 1.02 | locus YMR205C, strain PFK2, hits give low values 1.05 | locus YMR231W, strain pep5, hits give low values 1.02 | locus YNL071W, strain lat1, hits give low values 1.01 | locus YNL183C, strain NPR1, hits give low values 0.965 | locus YNL209W, strain ssb2, hits give low values 1.02 | locus YNL248C, strain rpa49, hits give low values 1.01 | locus YNL322C, strain KRE1 (second series), hits give low values 1.02 | locus YNR049C, strain mso1, hits give low values 1.01 | locus YOR001W, strain rrp6, hits give low values 1.02 | locus YOR070C, strain gyp1, hits give low values 1.01 | locus YOR080W, strain dia2, hits give low values 1.04 | locus YOR083W, strain WHI5, hits give low values 1.02 | locus YOR106W, strain vam3, hits give low values 1.02 | locus YOR231W, strain MKK1, hits give low values 1.04 | locus YOR265W, strain rbl2, hits give low values 1.02 | locus YOR270C, strain vph1, hits give low values 1.04 | locus YOR290C, strain snf2, hits give low values 1.03 | locus YPL051W, strain arl3, hits give low values 1.01 | locus YPL078C, strain atp4, hits give low values 1.02 | locus YPL106C, strain sse1, hits give low values 1.02 | locus YPL240C, strain hsp82, hits give low values 1.01 | locus YPL256C, strain CLN2, hits give low values 1.04
